Screening data (PubChem)
This is a sample that favours compounds with a hit; in the whole collection about 11% have one here.
USP28 inh: blocks human USP28 ubiquitin-rhodamine cleavage. AID 1645857. inhibition, % at 25 µM. 3% of 47,000 active. purified USP28, Ub-rhodamine cleavage fluorescence, 30 min
USP30 block: inhibitors of human USP30 deubiquitinase; Q70CQ3; purified USP30, Ub-rhodamine cleavage fluorescence; inhibition, % at 25 µM; 5.3% of 47,000 active; AID 1645860
USP17 block: inhibitors of human USP17 deubiquitinase; inhibition, % at 50 µM; 6.5% of 47,000 active; purified USP17, Ub-rhodamine cleavage fluorescence, 3 h; AID 1645855
Target sequence (A8MUK1 whole entry, looked up): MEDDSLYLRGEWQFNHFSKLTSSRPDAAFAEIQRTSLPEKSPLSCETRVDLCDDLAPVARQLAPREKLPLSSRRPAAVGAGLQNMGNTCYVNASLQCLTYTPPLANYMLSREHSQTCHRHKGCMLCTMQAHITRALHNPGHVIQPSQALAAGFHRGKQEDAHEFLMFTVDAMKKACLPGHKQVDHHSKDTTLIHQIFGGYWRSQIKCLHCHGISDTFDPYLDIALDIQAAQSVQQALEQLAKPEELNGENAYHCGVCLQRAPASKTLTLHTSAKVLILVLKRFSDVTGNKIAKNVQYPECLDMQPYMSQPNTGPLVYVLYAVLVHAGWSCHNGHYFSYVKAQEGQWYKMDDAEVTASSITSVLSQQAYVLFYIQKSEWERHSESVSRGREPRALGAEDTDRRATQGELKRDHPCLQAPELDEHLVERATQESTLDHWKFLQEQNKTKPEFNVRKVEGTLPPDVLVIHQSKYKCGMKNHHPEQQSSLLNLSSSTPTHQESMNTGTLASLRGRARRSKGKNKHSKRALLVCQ
Each line names hits and unclear results; the compound was inactive in the other large screens. Cut-off read from the data, not from the text of the source: active = inhibition above about 30%; inactive = the rest.

Cc1c(NC(=O)Cc2cccs2)cccc1-n1cnnn1	none
CC(C)c1cc(NCc2ccccc2)n2nc(-c3cccnc3)nc2n1	USP30 block 55
Cc1cccc(C(=O)OCC(=O)Nc2ccc(N3CCOCC3)cc2)c1O	USP17 block 32
CC1=C(C(=O)N2CCCCC2)C(c2ccc(Br)cc2)n2ncnc2N1 (configuration not stated)	USP28 inh 47 (no result: USP17 block)
Cc1ccc2sc(N3CCN(C(=O)C4CCCCC4)CC3)nc2c1C	none
CCC(C)N1CNc2c(c(=O)[nH]c(=O)n2Cc2ccco2)C1 (configuration not stated)	USP30 block 39 (no result: USP17 block)
CC(=O)Nc1c(-c2ccccn2)nsc1C(=O)NC(C)c1ccccc1 (configuration not stated)	none
COc1ccc(CCN2C[C@@]34CN(C(=O)c5cc(C)on5)C[C@@H](C[C@@H]3S2(=O)=O)O4)cc1	none
COc1ccc(CNC(=O)CNc2cc(C)nc3nc(-c4cccnc4)nn23)cc1	USP30 block 31
Cc1ccc(-c2nn(-c3ccccc3)cc2C(=O)N2CCN(CCN3CCCC3)CC2)cc1	none
CCc1nnc(NC(=O)CN2C(=O)CCc3ccccc32)s1	none
O=C(C1CCN(S(=O)(=O)c2ccc3c(c2)CCCC3)CC1)N1CCOCC1	none (no result: USP17 block)
Cc1cccc(NS(=O)(=O)c2cc(C(=O)Nc3ccccc3)ccc2Cl)c1	none
c1ccc(-c2nc(NC3CCCC3)c3oc4ccccc4c3n2)cc1	none
CC1=NOC(CNC(=O)Nc2cccc(Cl)c2)C1 (configuration not stated)	none
COc1ccc(NC(=O)CC(NCc2ccco2)C(=O)O)cc1 (configuration not stated)	none
O=C(NCc1ccc(Br)cc1)c1cc(-c2cccnc2)n[nH]1	USP17 block 36.9
CCOc1ccccc1-c1nn2c(-c3cccnc3)nnc2s1	none
COc1ccc(-c2nc(SCC(=O)Nc3ccc(Cl)cc3F)n[nH]2)cc1	USP30 block 33, USP17 block 59
Cc1ccc2nc(NC(=O)c3ccccc3Cl)[nH]c(=O)c2c1	USP17 block 46
Cc1ccc(C(=O)N2C[C@H](OCC3CC3)[C@H]3OCCC[C@H]32)cn1	none
Cc1cc(C(=O)N[C@H]2[C@H](O)[C@H](O)C[C@@H]2c2ccccc2)c(C)o1	none
COc1ccc(S(=O)(=O)c2nnn(-c3ccc(F)cc3)c2C)cc1	none
COc1ccc(CCNC(=O)c2c(N)n(-c3cccc(F)c3)c3nc4ccccc4nc23)cc1	USP17 block 38
COc1ccccc1NC(=O)Cn1cc(C(=O)c2ccc(C)cc2)c(=O)c2ccccc21	USP17 block 62
O=C(Cn1ccc2ccn(Cc3ccccc3)c2c1=O)Nc1cccc(F)c1	USP17 block 49
COc1ccc(C(=O)Nc2ccc(N3CCCC3=O)c(C)c2)cc1OC	none
Cc1cc(=O)n2[nH]c(CNc3cccc(C(F)(F)F)c3)nc2n1	USP30 block 31
CC(Oc1ccc(Cl)cc1Cl)C(=O)OCC(=O)Nc1ccc2[nH]c(=O)[nH]c2c1 (configuration not stated)	none
COc1cc(OC)c2c(=O)cc(-c3ccccc3)oc2c1	none
Fc1ccc(CSc2ccc(-c3ccncc3)nn2)cc1	none
O=C(CCc1nnc2n(Cc3ccccc3Cl)c(=O)c3ccccc3n12)NCc1ccccc1	none
N#Cc1c(-c2ccc(Cl)cc2)cc(-c2cccc(Br)c2)[nH]c1=O	none
COCCCn1c(C(N)=O)cc2c(=O)n3cccc(C)c3nc21	USP17 block 40
Cc1ccc2nc(NC(=O)c3ccccc3OCc3ccccc3Cl)sc2c1	none
O=C(CSc1ccc2nnc(CCNS(=O)(=O)c3ccccc3)n2n1)Nc1ccc(Br)cc1	USP17 block 32
Cc1ccc(N2CCO[C@@H]3CN(Cc4ccccn4)CC[C@@H]3C2)nn1	none
O=C(CS(=O)(=O)c1ccc(F)cc1)Nc1ccc(-c2nc3ccccc3s2)c(O)c1	USP17 block 36.5
CC1(C)Cc2c(c(N3CCCC3)nc3sc4c(NCCCCN)ncnc4c23)CO1	none
COc1ccc(S(=O)(=O)NCCc2nnc3ccc(SCC(=O)Nc4ccc(OC)cc4OC)nn23)cc1	none
CCCc1noc(-c2ccc(-n3ncc(C(=O)N4CCN(C)CC4)c3C)nc2)n1	USP30 block 30
Cc1cc(=O)n(CC(=O)Nc2ccccc2)c(-c2ccc(F)cc2)n1	none
COc1ccc(Cn2nnc(-c3cccc(Cl)c3)n2)cc1F	USP28 inh 35
O=C(NCc1ccc(F)cc1)C1CCN(C(=O)c2cc(-c3cccnc3)n[nH]2)CC1	none
CCCNC(=O)c1ccc(Nc2cc(CCC)nc3nc(-c4cccnc4)nn23)cc1	none
O=S(=O)(Nc1ccc(N2CCCCC2)cc1)c1cccc(F)c1	none
COc1cccc(/C=C2\C(=O)N(c3cccc(C)c3)C(=O)c3ccccc32)c1	USP17 block 43
OCCCNc1cc(-c2cccc(C(F)(F)F)c2)nc(-c2ccccn2)n1	none
COCC(=O)N1CCC(n2c(C3CC3)nc3sc(C)c(C)c3c2=O)CC1	none
COc1ccc(S(=O)(=O)N2CCC(c3ncncc3-c3ccnc(N)c3)C2)cc1 (configuration not stated)	none
Cc1ccc(NC(=O)CNC(=O)c2cc3ccccc3o2)cc1	USP17 block 55
CC1=C(C(=O)N2CCCCC2)C(c2cccc(Cl)c2)n2ncnc2N1 (configuration not stated)	none
O=C(NCc1csc2ccccc12)c1ccc(Cl)cc1	USP30 block 45
Cc1ccc(Oc2ccccc2NC(=O)CSc2nc(N)nc(N)n2)cc1	USP17 block 43
CC1(C)OC(=O)[C@@]2(C)N[C@]1(C)C[C@@H]2C(=O)Nc1ccc(F)cc1	none
Cc1c(-c2noc(-c3ccccc3)n2)nnn1Cc1ccccc1	none
CCOCCCNC(=O)c1cc2c(=O)n(Cc3ccccc3)ccc2nc1C	none
O=C(c1ccc(-n2cncn2)cc1)N(Cc1ccco1)C1CCCC1	none
O=C(Cn1c(=O)n(CCC(=O)N2CCc3ccccc3C2)c(=O)c2ccccc21)NCCC1=CCCCC1	none
CCC1CCCCN1Cc1ccc(CNC(=O)CCc2nnc3ccc(N4CCOCC4)nn23)o1 (configuration not stated)	none
O=C(Cn1c(=O)n(Cc2ccncc2)c(=O)c2ncccc21)Nc1cccc(F)c1	none
Cc1cc2nc(C3CCN(C(=O)c4ncccc4C)CC3)cc(=O)n2[nH]1	none
c1nc(NCCN2CCOCC2)c2sc3nc(N4CCOCC4)c4c(c3c2n1)CCC4	none
